# Experiments:
# Settings in all cases: concentration: 1 μM, replicates: in singlicate; n = 1
# [1] = system: PAK1
# [2] = system: PAK2
# [3] = system: PAK3
# [4] = system: PAK4
# [5] = system: PAK6
# [6] = system: PAK7
# [7] = system: T1, PCTK1
# T1 construct: gene CDK16
# [8] = system: T2, PCTK2
# T2 construct: gene CDK17
# [9] = system: T3, PCTK3
# T3 construct: gene CDK18
# [10] = system: PDGFRA
# [11] = system: PDGFRB
# [12] = system: PDPK1
# [13] = system: PFTAIRE2
# [14] = system: T4, PFTK1
# T4 construct: gene CDK14
# [15] = system: PHKG1
# [16] = system: PHKG2
# [17] = system: PIK3C2B
# [18] = system: PIK3C2G
# [19] = system: PIK3CA
# [20] = system: PIK3CB
# 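Note: KINOMEscan kinase panel screen.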
SMILES,%Inh [1] [%],%Inh [2] [%],%Inh [3] [%],%Inh [4] [%],%Inh [5] [%],%Inh [6] [%],%Inh [7] [%],%Inh [8] [%],%Inh [9] [%],%Inh [10] [%],%Inh [11] [%],%Inh [12] [%],%Inh [13] [%],%Inh [14] [%],%Inh [15] [%],%Inh [16] [%],%Inh [17] [%],%Inh [18] [%],%Inh [19] [%],%Inh [20] [%]
COc1ccc(NC(=O)c2ccc(-c3cc(-c4nnc(C)o4)ccc3C)cc2)cc1 [GW595885],0,0,0,0,0,0,6,0,24,0,47,0,0,5,3,0,0,0,0,0
COc1cc2c(Nc3cccc(NC(=O)c4ccccc4)c3)ncnc2cc1OCCCN1CCOCC1 [GSK223810],4,0,5,0,0,0,0,0,22,63,85,100,16,0,5,12,0,0,0,0
N#Cc1ccc(Oc2ccc(Nc3ncnc4cc[nH]c34)cc2Cl)cc1,35,45,24,19,27,15,0,13,20,25,31,1,11,17,5,18,0,28,5,11
FC(F)(F)c1ccc(-c2cc(-c3c[nH]nc3-c3ccccn3)ccn2)cc1 [GW599550],11,28,32,0,0,0,0,11,25,11,30,5,20,19,0,21,0,0,3,0
COc1ccc(NC(=O)Nc2ccc(C)c(-c3ccc(C(=O)Nc4ccncc4)cc3)c2)cc1 [GSK1398475],0,0,3,0,0,9,0,0,0,28,100,0,20,24,0,0,0,0,0,0

# — PMC5540273 (PLoS ONE, 2017)
